Drawing on PubChem BioAssay AID1963320 (National Center for Advancing Translational Sciences (NCATS), 2024), this text covers Potency for 37 compounds.

The whole screen tested about 1,300 compounds, of which about 560 (43%) were called active. About 39% were inconclusive and are not listed. Calls follow the shape of the dose curve; as a rule, active = well fitted inhibition curve with a large enough effect; inconclusive = small, poorly fitted or top-dose-only effect; inactive = flat fitted curve, though single readings scatter. So high a share suggests a set chosen from earlier hits. A selection follows.
Also: nearly all actives have a fitted effect of over 70% in size.
Potency is read from the fitted curve at half-maximal effect.

Sequence of Luciferin 4-monooxygenase (Photinus pyralis) (P08659 whole entry, looked up): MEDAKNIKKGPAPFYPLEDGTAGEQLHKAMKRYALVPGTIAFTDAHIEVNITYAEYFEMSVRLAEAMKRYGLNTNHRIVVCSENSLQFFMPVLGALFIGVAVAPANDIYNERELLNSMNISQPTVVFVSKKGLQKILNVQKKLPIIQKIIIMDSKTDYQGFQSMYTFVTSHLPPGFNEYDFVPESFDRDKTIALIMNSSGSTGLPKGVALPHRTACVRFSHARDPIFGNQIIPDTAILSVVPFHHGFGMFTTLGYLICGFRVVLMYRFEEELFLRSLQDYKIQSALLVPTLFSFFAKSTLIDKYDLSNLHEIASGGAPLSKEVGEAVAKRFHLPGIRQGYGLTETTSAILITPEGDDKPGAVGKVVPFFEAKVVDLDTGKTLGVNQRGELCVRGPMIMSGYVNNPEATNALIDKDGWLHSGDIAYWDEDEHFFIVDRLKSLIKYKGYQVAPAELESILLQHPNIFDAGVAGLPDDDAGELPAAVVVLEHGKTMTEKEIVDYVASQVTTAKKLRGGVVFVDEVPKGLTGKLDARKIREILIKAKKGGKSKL

This assay concerns the target Luciferin 4-monooxygenase (Photinus pyralis) (UniProt P08659). Nature of the assay: Firefly luciferase (FLuc-C-HiBiT) enzymatic inhibition screen - Functional assay. Particulars: purified FLuc-C-HiBiT enzyme, luciferin luminescence; series mostly up to 32.7 µM. The source says: PI: James Inglese Ph.D. National Center for Advancing Translational Sciences (NCATS), National Institute of Health (NIH), Maryland Discovery and optimization of novel protein-binding ligands underlies many of the methods and applications of biology, drug discovery, clinical diagnostics, and environmental toxicology. Assays for detecting the interaction of, for example, a molecule with a macromolecular target also referred to here as the target of interest (TOI) is dependent on a compatible output technology. Depending on the nature and knowledge surrounding the TOI, whether a receptor, enzyme, regulatory subunit or scaffold, or a sequence-defined nucleic acid folded into a complex tertiary structure, assay strategies can vary widely. Here we exploit ligand-biased changes in the structural dynamics of the target protein to control reporter alpha complementation allowing a non-competitive, non-functional, non-separation measure of ligand-target interaction. […] Secondly, we show the specificity and sensitivity of the SDR for the Abelson tyrosine kinase (ABL1) compared to the serine/threonine protein kinase A, using an enriched chemical library of 128 compounds selected, in part, for activity annotated with ABL1 kinase activity using the Pharos database (3). References: (1) A. S. Dixon et al., NanoLuc Complementation Reporter Optimized for Accurate Measurement of Protein Interactions in Cells. ACS Chem Biol 11, 400-408 (2016). […] Chemistry & Biology, 19, 1060 - 1072 (2012). (3) K. J. Kelleher et al., Pharos 2023: an integrated resource for the understudied human proteome. Nucleic Acids Res 51, D1405-D1416 (2023).
1. Reagent. Dispense 4 uL FLuc-C-HiBiT enzyme-buffer solution per well at a final enzyme concentration of 10 nM with or without 10 uM ATP into columns 2-48 of white, solid bottom medium bind 1536-well plates (Greiner Bio-One) by BioRaptr 2. Dispense respective buffer without enzyme at 4 uL/well in column 1 of assay plates. 2. Compounds. Library compounds and PTC124 control added at 23 nL per well, transfer by Pin Tool. 3. Incubation. Incubate enzyme and compounds at room temperature for >30 min, protect from light. 4a. Reagent. (Functional assay) Add 3 uL of D-luciferin substrate at final (KM) concentration of 10 uM/well of assay plates for FLuc enzymatic assay, in the presence of ATP. 5. Incubation. Incubate enzyme and substrate or detection reagent at room temperature for 5-10 min, protect from light. 6a. Detector. Functional assay measured using CCD-based camera (ViewLux) with settings as follows: Exposure, 10 sec; Gain, High; Speed, Slow; Binning, 2X. REFERENCES: Inglese J, Shamu CE and Guy RK, Reporting data from high throughput screening of small molecule libraries, Nature Chemical Biology, 2007, 3(8): 438-441. doi.org/10.1038/nchembio0807-438.
In general terms: The HiBiT peptide binds its large partner to form an active luciferase.
Consider `COc1cccc(-c2nc3ccc(-c4ccc5c(c4)OCO5)cc3o2)c1OC`, for which the Potency was 2.48 µM (active).
Take `O=C(CSc1ccc(F)cc1)Nc1ccccc1-c1nc2ccccc2s1`: the Potency entry is “inactive”.
Take `CC(=O)Nc1ccc(NC(=O)CCCc2nc(-c3ccc(C(C)(C)C)cc3)no2)cc1`: the Potency was 4.95 µM (active).
For `CN1CCN(C[C@@H]2CN(C(=O)CCCc3ccccc3)C[C@@H]2CO)CC1`, the Potency result was “inactive”.
Consider `Cc1c(NC(=O)C(C)(C)C)cccc1-c1nc2ccccc2s1`, for which the Potency was 5.56 µM (active).
The same measure for `Cc1nn(-c2ccc(C(C)C)cc2)c(C)c1[C@@H]1C=C[C@@H](NC(=O)CC2(CC(=O)O)CCCC2)C1`: “inactive”; for `CC(C)C(=O)Nc1cc(-c2nc3ccccc3s2)ccc1Cl`: “inactive”; for `O=C(Nc1ccccc1)c1nc2c(o1)CCN(Cc1cccc(Cl)c1)CC2`: 10.1 µM (active).
Consider `COc1ccc(-c2nc3ccccc3s2)cc1NC(=O)COc1ccccc1C`, for which the Potency entry is “inactive”.
`O=C([C@@H]1C[C@@H](O)[C@H](O)[C@@H]2NC(=S)N(c3ccc(OC(F)(F)F)cc3)[C@@H]21)N1CCCCC1`: the Potency entry is “inactive”.
Turning to `O=C(NCc1ccccc1)C1CCN(C(=O)c2ncn3c2COC(c2ccccc2)C3)CC1` (configuration not stated), the Potency was 2.21 µM (active).
As to `Cc1ccc(-c2nc(C(=O)N3CCN(c4ccccn4)CC3)no2)cc1`, the Potency was 7.85 µM (active).
As to `COc1ccc(-c2ncc3c(n2)OCCN(CC2CC2)C3=O)cc1`, the Potency was 8.05 µM (active).
In the case of `O=C(NCC1CC1)C1CCN(C(=O)c2ncn3c2COC(c2ccccc2)C3)CC1` (configuration not stated), the Potency is 7 µM (active).
For the compound `Cc1cc(C)n(CCC(=O)N2CCC(Cc3noc(C4CC4)n3)C2)n1` (configuration not stated), the Potency result is “inactive”.
For the compound `O=C(Nc1nc2c(s1)CCCC2)c1ccccc1F`, the Potency was 0.556 µM (active).
For `CN(CCc1cn[nH]c1)c1ccc(-c2nc(-c3ccccc3F)no2)cn1`, the Potency was 3.13 µM (active).
`CCC(CC)c1nn2cc(-c3ccccc3)nc2s1`: the Potency is 0.881 µM (active).
On to `Cc1cccc(-c2cccc(NC(=O)C3CCCN(C(=O)CC(F)(F)F)C3)c2)c1` (configuration not stated), for which the Potency result was “inactive”.
As to `COc1ccccc1OC1(C(=O)O)CCN(c2ncnc3nc[nH]c23)CC1`, the Potency result is “inactive”.
`COc1ccc(C)cc1NC(=O)Nc1cccc(-c2ccc(N3CCCCC3)nn2)c1`: the Potency is 1.11 µM (active).
Consider `Cc1ccc(C(=O)Nc2ccc(-c3nc4ccccc4s3)c(O)c2)cc1`, for which the Potency entry is “inactive”.
Regarding `Cc1ccc(CSc2nc3cccnc3n2Cc2ccc(C(=O)NC3CC3)cc2)cc1`, the Potency was 0.394 µM (active).
The result for `Fc1ccc(Nc2nc(-c3ccccc3F)no2)cc1` reads 9.89 µM (active).
For the compound `Cc1cccc(C(=O)Nc2ccc(-c3nc4ccccc4s3)c(C)c2)c1`, the Potency is 9.89 µM (active).
`CC(=O)NC1(C)CN(Cc2ccc(-c3ccc4c(ccn4C)c3)s2)C1`: the Potency was 2.86 µM (active).
The same measure for `O=C(/C=C/c1ccccc1)Nc1cc(-c2nc3cc(Cl)ccc3o2)ccc1Cl`: “inactive”; for `COc1ccc(C(=O)Nc2onc3c2CCCC3)cc1`: 1.97 µM (active); for `Oc1ccc(-c2nc(C3CC3)nc3c2CCN(Cc2cccc(F)c2)CC3)cc1`: “inactive”.
`Cc1ccc(Cl)cc1-n1ncc2c(N3CCC(C(N)=O)CC3)ncnc21`: the Potency entry is “inactive”.
For `OCC1CCCN(c2ncnc3c2cnn3-c2ccccc2)C1` (configuration not stated), the Potency is 0.394 µM (active).
On to `CCN(c1ncnc2c1cnn2-c1ccc(C)cc1)C1CCCCC1`, for which the Potency was 0.881 µM (active).
The result for `O=C(NCc1ccc(F)c(Cl)c1)C1CCN(C(=O)c2ncn3c2COC(c2ccccc2)C3)CC1` (configuration not stated) reads 3.51 µM (active); that for `CCNC(=O)C1C(c2cccc(NC(=O)c3ccc(OC)cc3)c2)OC(=O)N1Cc1ccc(C)cc1` (configuration not stated), 3.94 µM (active).
Turning to `OCCN1CCN(c2nc(N3CCCCC3)c3cnn(-c4ccc(Cl)cc4)c3n2)CC1`, the Potency entry is “inactive”.
Consider `CCOC(=O)C1CCN(C(=O)c2cccc3c2CCN3C(=O)Nc2ccccc2)CC1`, for which the Potency was 1.76 µM (active).
On to `COc1ccc(CC(=O)Nc2ccc(-c3nc4ccccc4s3)c(C)c2)cc1`, for which the Potency entry was “inactive”.
